The text below walks through data of ChEMBL document CHEMBL3988442, “University of Dundee, Small-Polar-MMV Screening Library” (2021).

For some assays here: Potency and affinity values are given separately.

What all share (set-up): scale not given: direction of the effect not stated beside the values
Experiment [1] concerns the target Protein translocase subunit SecA (Escherichia coli (strain K12)) (UniProt P10408). Kind of experiment: Assay to Identify E. coli SecA ATPase Inhibitors. Format: functional. The note with it: 30 µM.
Experiment [2] has as its target T1, Ubiquitin-activating enzyme e1, putative (Leishmania donovani (strain BPK282A1)) (UniProt E9BSI1).
T1 sequence (whole entry): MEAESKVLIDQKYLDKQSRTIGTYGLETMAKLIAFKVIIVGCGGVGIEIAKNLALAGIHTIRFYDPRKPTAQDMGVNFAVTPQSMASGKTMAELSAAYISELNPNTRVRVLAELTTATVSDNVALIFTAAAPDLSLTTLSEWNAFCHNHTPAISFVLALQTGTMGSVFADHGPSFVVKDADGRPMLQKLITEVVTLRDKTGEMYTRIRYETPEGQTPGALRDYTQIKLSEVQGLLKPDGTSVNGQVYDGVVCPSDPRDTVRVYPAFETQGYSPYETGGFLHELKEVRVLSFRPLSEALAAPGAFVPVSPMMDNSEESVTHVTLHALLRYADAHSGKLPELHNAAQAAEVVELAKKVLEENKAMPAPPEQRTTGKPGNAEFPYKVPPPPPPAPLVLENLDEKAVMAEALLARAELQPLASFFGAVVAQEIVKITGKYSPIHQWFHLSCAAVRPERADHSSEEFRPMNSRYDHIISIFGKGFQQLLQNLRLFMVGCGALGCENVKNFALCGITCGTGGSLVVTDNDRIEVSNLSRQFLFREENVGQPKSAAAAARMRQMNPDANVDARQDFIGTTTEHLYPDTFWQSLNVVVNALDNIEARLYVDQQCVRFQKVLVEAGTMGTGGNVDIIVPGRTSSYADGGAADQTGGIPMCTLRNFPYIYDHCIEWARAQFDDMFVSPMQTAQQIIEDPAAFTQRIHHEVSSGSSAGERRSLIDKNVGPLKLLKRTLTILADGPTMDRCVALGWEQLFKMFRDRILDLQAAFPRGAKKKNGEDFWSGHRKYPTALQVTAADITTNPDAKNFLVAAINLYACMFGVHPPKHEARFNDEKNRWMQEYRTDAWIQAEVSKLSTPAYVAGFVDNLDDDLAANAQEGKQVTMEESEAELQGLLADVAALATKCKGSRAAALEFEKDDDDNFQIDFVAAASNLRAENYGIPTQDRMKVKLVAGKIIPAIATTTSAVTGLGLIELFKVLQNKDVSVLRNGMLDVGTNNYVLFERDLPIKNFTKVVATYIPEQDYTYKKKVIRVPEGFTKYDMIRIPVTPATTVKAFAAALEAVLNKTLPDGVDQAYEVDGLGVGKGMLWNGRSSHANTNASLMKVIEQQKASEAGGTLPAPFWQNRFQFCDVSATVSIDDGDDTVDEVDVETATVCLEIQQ
As to the kind of experiment: Leishmania donovani Ubiquitin Activating Enzyme (LdE1). Format: functional. The conditions noted are these: 30 µM.

The target of experiment [3] is AMP-activated protein kinase, AMPK (Homo sapiens) (UniProt P54646+O43741+P54619+Q9UGJ0+Q9Y478+Q13131+Q9UGI9). Kind of experiment: AMP-dependent Kinase enzyme assay. An in vitro enzyme assay that detects ADP turnover that is directly proportional to AMPK activity. This uses naive AMPK that is activated during the assay with MK-8722. Type of experiment: functional. The conditions noted are these: 30 µM.

Experiment [4] has as its target Sialic acid-binding Ig-like lectin 9 (Homo sapiens) (UniProt Q9Y336). As to the kind of experiment: Hs-Siglec9 ALPHAscreen SOP 20170721. The note with it: 10 µM. (In Alpha technology, singlet oxygen from a donor bead excites a nearby acceptor bead.)
The next experiment relates to Trypanosoma cruzi. Kind of experiment: Trypanosoma cruzi phosphomannomutase and mannose-1-phosphate guanylyltransferase assay. Format: functional. The note with it: 10 µM.
Experiment [5] deals with T2, Arginase-2, mitochondrial (Homo sapiens) (UniProt P78540).
T2 sequence (whole entry): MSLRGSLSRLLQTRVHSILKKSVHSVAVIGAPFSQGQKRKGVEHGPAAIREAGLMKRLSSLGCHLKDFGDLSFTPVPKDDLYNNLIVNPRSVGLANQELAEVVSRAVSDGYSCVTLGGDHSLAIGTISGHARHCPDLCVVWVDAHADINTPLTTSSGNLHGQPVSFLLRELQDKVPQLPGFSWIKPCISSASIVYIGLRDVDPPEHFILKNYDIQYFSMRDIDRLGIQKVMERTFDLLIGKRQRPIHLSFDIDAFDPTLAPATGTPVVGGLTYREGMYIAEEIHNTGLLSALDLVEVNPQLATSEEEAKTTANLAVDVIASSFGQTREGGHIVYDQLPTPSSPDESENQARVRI
As to the kind of experiment: in vitro enzyme assay to detect the production of urea directly proportional to the activity of Arginase II. Note: in the data most compounds retested in dose-response had high values. Type of experiment: functional. The conditions noted are these: 33.3 µM.

The target in experiment [6] is T3, Proteasome subunit beta (Trypanosoma cruzi) (UniProt O96673).
T3 sequence (whole entry): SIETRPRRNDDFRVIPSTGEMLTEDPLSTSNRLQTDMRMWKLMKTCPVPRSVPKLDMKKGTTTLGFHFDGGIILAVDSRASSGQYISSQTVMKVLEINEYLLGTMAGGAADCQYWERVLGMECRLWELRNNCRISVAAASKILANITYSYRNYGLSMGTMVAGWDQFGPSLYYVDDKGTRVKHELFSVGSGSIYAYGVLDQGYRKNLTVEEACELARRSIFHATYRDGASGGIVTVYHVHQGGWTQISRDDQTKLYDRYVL
As to the kind of experiment: Trypanosoma cruzi proteasome chymotrypsin-like activity (TcProtChymo) assay. Note: in the data most compounds retested in dose-response had high values. Format: functional. The note with it: 9.37 µM.

For another experiment, the species on record is Homo sapiens. As to the kind of experiment: To identify inhibition of the IFN signalling (Jak-Stat) pathway via expression of an eGFP reporter gene under the control of an IFN-stimulated response element (ISRE) containing MxA promoter. Format: functional. The note with it: 30 µM. A general note: Reporter assays use an easily measured gene product as a stand-in for the process of interest.

For experiment [7], the target named is T4, Tyrosyl-tRNA synthetase, putative (Trypanosoma cruzi (strain CL Brener)) (UniProt Q4DSP6).
T4 sequence (whole entry): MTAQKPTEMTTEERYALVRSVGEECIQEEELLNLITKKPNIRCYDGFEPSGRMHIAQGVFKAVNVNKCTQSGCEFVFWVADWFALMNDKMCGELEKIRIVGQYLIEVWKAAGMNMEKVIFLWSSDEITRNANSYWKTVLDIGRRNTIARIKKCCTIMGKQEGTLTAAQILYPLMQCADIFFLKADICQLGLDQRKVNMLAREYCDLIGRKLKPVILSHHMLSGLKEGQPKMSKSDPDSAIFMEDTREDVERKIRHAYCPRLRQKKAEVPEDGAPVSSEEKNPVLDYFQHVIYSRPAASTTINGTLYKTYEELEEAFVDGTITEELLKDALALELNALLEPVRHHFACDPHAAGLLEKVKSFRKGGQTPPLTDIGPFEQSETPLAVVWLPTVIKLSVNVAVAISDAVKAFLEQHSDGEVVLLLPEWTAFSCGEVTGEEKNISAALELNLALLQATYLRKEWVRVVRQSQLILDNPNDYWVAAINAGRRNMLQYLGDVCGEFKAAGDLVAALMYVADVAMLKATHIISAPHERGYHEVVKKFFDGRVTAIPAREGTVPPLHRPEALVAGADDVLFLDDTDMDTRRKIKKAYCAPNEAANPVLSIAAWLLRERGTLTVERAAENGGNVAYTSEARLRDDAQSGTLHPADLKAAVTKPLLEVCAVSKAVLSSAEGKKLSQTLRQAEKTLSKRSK
Kind of experiment: Trypanosoma cruzi tyrosyl tRNA synthetase (TcYRS) _High Tyrosine SOP. Note: in the data most compounds retested in dose-response had high values. Format: functional. The conditions noted are these: 30 µM.

For experiment [8], the target named is T4, Tyrosyl-tRNA synthetase, putative (Trypanosoma cruzi (strain CL Brener)). As to the kind of experiment: Trypanosoma cruzi tyrosyl tRNA synthetase (TcYRS) SOP. Type of experiment: functional. The conditions noted are these: 30 µM.
The target of experiment [9] is Chromo domain-containing protein 1 (Saccharomyces cerevisiae (strain ATCC 204508 / S288c) (Baker's yeast)) (UniProt P32657). As to the kind of experiment: ScCHD-1 Enzyme Inhibition Assay. Note: in the data most compounds retested in dose-response had high values. Type of experiment: functional. The note with it: 30 µM.
Sequence of Chromo domain-containing protein 1 (Saccharomyces cerevisiae (strain ATCC 204508 / S288c) (Baker's yeast)) (P32657 whole entry, the tested form may be a part): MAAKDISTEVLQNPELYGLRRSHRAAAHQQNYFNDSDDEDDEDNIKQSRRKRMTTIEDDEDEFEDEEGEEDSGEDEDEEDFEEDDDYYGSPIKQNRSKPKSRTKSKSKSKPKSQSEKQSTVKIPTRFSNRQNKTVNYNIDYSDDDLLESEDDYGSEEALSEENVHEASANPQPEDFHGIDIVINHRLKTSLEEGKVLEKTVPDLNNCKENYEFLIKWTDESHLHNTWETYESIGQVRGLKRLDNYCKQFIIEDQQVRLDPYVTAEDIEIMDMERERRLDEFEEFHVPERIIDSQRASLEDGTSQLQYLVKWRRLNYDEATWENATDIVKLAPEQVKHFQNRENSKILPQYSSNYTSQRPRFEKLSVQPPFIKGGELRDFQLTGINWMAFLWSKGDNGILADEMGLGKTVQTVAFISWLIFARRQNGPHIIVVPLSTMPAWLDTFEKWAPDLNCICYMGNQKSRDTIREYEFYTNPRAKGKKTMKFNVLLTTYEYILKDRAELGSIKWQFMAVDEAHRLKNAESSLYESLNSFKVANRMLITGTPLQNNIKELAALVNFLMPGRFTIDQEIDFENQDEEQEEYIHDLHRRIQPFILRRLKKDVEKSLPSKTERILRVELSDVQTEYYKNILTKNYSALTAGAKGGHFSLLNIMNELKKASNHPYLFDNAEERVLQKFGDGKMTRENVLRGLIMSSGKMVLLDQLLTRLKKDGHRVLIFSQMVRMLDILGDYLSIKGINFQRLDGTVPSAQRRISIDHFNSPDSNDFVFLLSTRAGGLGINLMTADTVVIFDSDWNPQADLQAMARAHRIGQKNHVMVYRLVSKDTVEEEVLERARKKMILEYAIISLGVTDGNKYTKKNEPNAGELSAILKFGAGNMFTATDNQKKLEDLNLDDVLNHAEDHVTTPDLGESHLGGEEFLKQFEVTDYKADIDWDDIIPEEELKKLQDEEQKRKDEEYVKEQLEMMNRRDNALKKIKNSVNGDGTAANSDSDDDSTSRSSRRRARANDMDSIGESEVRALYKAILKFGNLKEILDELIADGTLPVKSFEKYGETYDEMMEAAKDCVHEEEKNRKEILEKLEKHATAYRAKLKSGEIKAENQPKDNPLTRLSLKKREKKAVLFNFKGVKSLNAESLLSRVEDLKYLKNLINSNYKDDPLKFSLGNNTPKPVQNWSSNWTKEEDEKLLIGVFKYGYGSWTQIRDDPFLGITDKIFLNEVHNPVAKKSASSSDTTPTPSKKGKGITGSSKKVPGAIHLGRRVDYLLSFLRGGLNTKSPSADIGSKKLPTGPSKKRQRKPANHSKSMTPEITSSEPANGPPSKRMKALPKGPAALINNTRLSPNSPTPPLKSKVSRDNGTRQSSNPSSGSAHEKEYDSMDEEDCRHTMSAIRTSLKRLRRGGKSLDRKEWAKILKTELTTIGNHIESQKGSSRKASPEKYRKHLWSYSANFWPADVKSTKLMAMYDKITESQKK

Sequence of Sialic acid-binding Ig-like lectin 9 (Homo sapiens) (Q9Y336 whole entry): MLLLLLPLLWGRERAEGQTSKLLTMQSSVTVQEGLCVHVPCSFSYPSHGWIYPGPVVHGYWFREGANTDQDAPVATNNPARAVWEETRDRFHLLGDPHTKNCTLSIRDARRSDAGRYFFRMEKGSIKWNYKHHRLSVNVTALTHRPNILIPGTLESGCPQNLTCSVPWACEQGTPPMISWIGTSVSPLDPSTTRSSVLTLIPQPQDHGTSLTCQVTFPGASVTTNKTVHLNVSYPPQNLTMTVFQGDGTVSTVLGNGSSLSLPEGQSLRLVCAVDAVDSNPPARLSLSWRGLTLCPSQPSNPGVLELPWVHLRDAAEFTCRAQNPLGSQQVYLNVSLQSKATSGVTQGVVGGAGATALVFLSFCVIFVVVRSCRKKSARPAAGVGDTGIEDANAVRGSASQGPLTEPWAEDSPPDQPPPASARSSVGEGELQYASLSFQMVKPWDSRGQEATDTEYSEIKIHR
Sequence of Protein translocase subunit SecA (Escherichia coli (strain K12)) (P10408 whole entry): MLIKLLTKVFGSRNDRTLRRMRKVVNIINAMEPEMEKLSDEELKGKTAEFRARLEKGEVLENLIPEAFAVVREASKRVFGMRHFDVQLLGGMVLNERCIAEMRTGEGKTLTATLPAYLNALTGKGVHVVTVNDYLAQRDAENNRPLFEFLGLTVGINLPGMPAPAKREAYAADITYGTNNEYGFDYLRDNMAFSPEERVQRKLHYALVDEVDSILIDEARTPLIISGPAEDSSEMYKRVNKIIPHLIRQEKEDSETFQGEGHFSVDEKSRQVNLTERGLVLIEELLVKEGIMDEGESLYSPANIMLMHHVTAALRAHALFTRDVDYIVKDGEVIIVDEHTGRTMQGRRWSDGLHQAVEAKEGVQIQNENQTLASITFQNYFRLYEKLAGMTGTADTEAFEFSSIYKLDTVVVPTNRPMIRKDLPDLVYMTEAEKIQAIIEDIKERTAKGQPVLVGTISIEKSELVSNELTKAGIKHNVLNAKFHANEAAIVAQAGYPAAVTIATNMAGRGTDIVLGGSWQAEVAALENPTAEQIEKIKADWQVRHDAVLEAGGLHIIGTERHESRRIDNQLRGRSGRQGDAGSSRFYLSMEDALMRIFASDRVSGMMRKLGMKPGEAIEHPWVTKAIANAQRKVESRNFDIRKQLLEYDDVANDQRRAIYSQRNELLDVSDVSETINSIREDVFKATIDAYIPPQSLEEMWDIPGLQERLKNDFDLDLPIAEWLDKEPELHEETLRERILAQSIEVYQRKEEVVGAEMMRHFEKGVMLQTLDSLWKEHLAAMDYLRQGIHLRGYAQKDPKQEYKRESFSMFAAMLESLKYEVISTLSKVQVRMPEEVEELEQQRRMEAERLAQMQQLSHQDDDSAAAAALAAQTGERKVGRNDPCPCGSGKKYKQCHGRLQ

As for `Cc1nnc2n1CCN(Cc1csc(-c3ccc(F)cc3)n1)C2`, the Percent Effect in experiment [1] was -4.19%; in experiment [2], 5.41%; in [3] it was -2.56%; in experiment [4], 4.19%; in the experiment on Trypanosoma cruzi, 8.26%; in [5], -4.62%. Also, the Percent Effect in [6] is 5.75%; in the experiment filed under Homo sapiens, 4.35%; in [7], 3.96%; in experiment [8] it was 15.8%; in experiment [9], -6.22%.
Consider `O=C1O[C@@H]2CN(Cc3cccc(F)c3)C[C@@H]2N1CCCN1CCOCC1`, for which the Percent Effect in experiment [1] is -1.1%; in experiment [2], 10.7%; in experiment [3], 4.3%; in [4], 9.62%; in the experiment with Trypanosoma cruzi, 2.82%; in experiment [5] it was 12.5%. Also, the Percent Effect is 21.3% in experiment [6]; 9.55% in the experiment filed under Homo sapiens; 3.83% in [7]; 21% in experiment [8]; -10.6% in experiment [9].
As for `Cc1cccc2nc(C(=O)N3CCC(Nc4cccnn4)CC3)cn12`, the Percent Effect in [1] is -4.19%; in experiment [2] it was 5.2%; in experiment [3] it was 2.91%; in experiment [4], 37.9%; with Trypanosoma cruzi, -0.0979%; in experiment [5] it was -1.47%. The Percent Effect in [6] was 8.16%; in the experiment filed under Homo sapiens it was 3.1%; in experiment [7], 0%; in [8] it was 9.41%; in [9], -18.7%.
Regarding `Cc1nc(C)c(C(=O)N2CCCC2c2nnc3n2CCCCC3)s1` (stereo not given), the Percent Effect in experiment [1] was -2.68%; in experiment [2] it was 13.5%; in experiment [3], -4.05%; in experiment [4] it was 1.58%; in the experiment with Trypanosoma cruzi, 0.586%; in experiment [5] it was 5.42%. The Percent Effect is 14.3% in experiment [6]; 3.62% in the experiment filed under Homo sapiens; 11.9% in experiment [7]; 11% in experiment [8]; -0.436% in experiment [9].
As for `CN1C(=O)C[C@@H]2[C@@H]1CCN2C(=O)c1ccc[nH]1`, the Percent Effect is -5.79% in experiment [1]; -2.74% in [2]; 1.46% in [3]; 3.04% in [4]; -1.59% with Trypanosoma cruzi; -3.99% in experiment [5]. The Percent Effect stood at 10.7% in [6]; 17.1% in the experiment listed under Homo sapiens; 1.04% in experiment [7]; 6.17% in [8]; 0.233% in experiment [9].
Consider `CN(C)C1CCN(C(=O)NCc2ccccc2Cn2cncn2)CC1`, for which the Percent Effect in [1] was -2.11%; in experiment [2], 10.8%; in [3] it was -1.1%; in experiment [4], 10.9%; in the experiment on Trypanosoma cruzi, 7.72%; in experiment [5] it was 6.19%. Further, the Percent Effect in experiment [6] is 12.2%; in the experiment listed under Homo sapiens, 18.3%; in experiment [7], 7.94%; in experiment [8], 17.1%; in experiment [9], -1.22%.
In the case of `Cn1c(C(F)(F)F)nn(CCNC(=O)NCc2ccccc2)c1=O`, the Percent Effect was -6.75% in experiment [1]; 0% in experiment [2]; -5.98% in experiment [3]; 26.1% in experiment [4]; 7.25% with Trypanosoma cruzi; 15% in experiment [5]. The Percent Effect in experiment [6] is 1.6%; in the experiment listed under Homo sapiens, 8.74%; in [7], 4.3%; in [8] it was 12.5%; in experiment [9] it was -7.03%.
Take `CN(Cc1ccsc1)C(=O)Nc1ccc(S(C)(=O)=O)nc1`: the Percent Effect in experiment [1] was -2.7%; in experiment [2], 22.8%; in [3], -11.6%; in experiment [4], -5.34%; in the experiment on Trypanosoma cruzi it was 4.63%; in experiment [5], -3.04%. The Percent Effect was 10.6% in experiment [6]; 5.01% in the experiment filed under Homo sapiens; 9.36% in [7]; 24.1% in experiment [8]; -6.57% in [9].
Regarding `CCc1nnc(CNCC2CCN(CC(O)c3ccccc3)CC2)o1` (stereo not given), the Percent Effect in [1] was -4.81%; in experiment [2] it was 19%; in experiment [3] it was -3.87%; in experiment [4] it was -2.88%; with Trypanosoma cruzi, -2.15%; in [5] it was -7.1%. Moreover, the Percent Effect in experiment [6] is 11.5%; in the experiment filed under Homo sapiens, 14%; in experiment [7], -2.08%; in experiment [8] it was 12.7%; in [9] it was -30.3%.
Take `O=C(COC(=O)Cc1cccs1)NCc1cccc(NC(=O)C2CC2)c1`: the Percent Effect in experiment [1] was -4.92%; in experiment [2], 21.1%; in experiment [3], 1.38%; in [4], -10.9%; in the experiment on Trypanosoma cruzi it was -3.27%; in [5], -1.08%. The Percent Effect in [6] is 3.47%; in the experiment listed under Homo sapiens, 4.04%; in experiment [7], 5.42%; in experiment [8] it was 16.1%; in experiment [9] it was -4.73%.
